In PubChem BioAssay (NCI):
Compounds without any hit were thinned out: in the full panel of roughly 79,000, 15% have a hit. Cut-off read from the data, not from the text of the source: active = growth inhibition above about 70%; inactive = the rest. Where a SMILES comes first, the peptide text is derived from it. [ ]: non-standard residue; d: D form. The star is where a group is joined. ξ: configuration not given here. ξD = NC(CC(=O)O)C(=O)O; Boc = CC(C)(C)OC(=O)*; Aib = CC(C)(N)C(=O)O; OBn = c1ccc(CO*)cc1

Assays:
[1] = NCI Yeast Anticancer Drug Screen. Data for the rad50 strain (AID 155);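 note: 0% = growth of vehicle-only cultures of the same strain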; conditions: S. cerevisiae rad50 strain growth inhibition; at 50.0 µM; hits give high values
Method in brief: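 Growth of the mutant yeast was measured after compound exposure and referenced to vehicle-treated cultures.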

[2] = NCI Yeast Anticancer Drug Screen. Data for the mec2-1 strain (AID 157); conditions: S. cerevisiae mec2-1 strain, at 50.0 µM, hits give high values
Method in brief: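 Test agents were screened against the mec2-1 yeast strain, with defined DNA repair or cell cycle alteration. Growth was scored as inhibition against vehicle-only controls.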

[3] = NCI Yeast Anticancer Drug Screen. Data for the sgs1 mgt1 strain (AID 161);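 note: 0% = growth of cultures given vehicle only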; conditions: S. cerevisiae sgs1 mgt1 strain, at 50.0 µM, hits give high values
Method in brief: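 Genetically altered yeast, compound exposure, growth inhibition relative to vehicle.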

[4] = NCI Yeast Anticancer Drug Screen. Data for the cln2 rad14 strain (AID 165);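 note: 0% = growth equal to vehicle treated cultures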; conditions: S. cerevisiae cln2 rad14 strain, at 50.0 µM, hits give high values
Method in brief: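 Growth of compound-exposed yeast (cln2 rad14 genotype) measured and expressed as inhibition relative to vehicle.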

[5] = NCI Yeast Anticancer Drug Screen. Data for the bub3 strain (AID 167); conditions: S. cerevisiae bub3 mutant strain, at 50.0 µM, hits give high values
Method in brief: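 Whole-cell yeast assay. The mutant strain was incubated with compounds, and growth inhibition was determined by comparison with vehicle-treated cells.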

[6] = NCI Yeast Anticancer Drug Screen. Data for the mlh1 rad18 strain (AID 175); conditions: S. cerevisiae mlh1 rad18 strain growth inhibition; at 50.0 µM; hits give high values
Method in brief: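 In this whole-cell yeast screen, a strain with altered DNA damage repair is challenged with compound, and its growth is measured against matched vehicle-treated controls.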

Measured: growth inhibition

C=CCC1(C(C)C(O)c2cc(OC)c(OC)c(OC)c2)CC(O)C=CC12OCCO2 (stereo unspecified)
inactive: [1] 13.9% | [2] -17.3% | [3] 1.5% | [4] 14.9% | [5] 16.2% | [6] 24.6%

CCCC(=O)Oc1ccc(C(=O)OC)cc1
inactive: [1] 8.4% | [2] -10.8% | [3] -11.9% | [4] -24.8% | [5] -16.4% | [6] 13.3%

CC(O)CNCc1ccc(N(C)C)cc1 (stereo unspecified)
inactive: [1] -15.8% | [2] 0.4% | [3] 6.8% | [4] -8.85% | [5] -4.65% | [6] 13.7%

COc1ccccc1C(O)c1ccccc1 (stereo unspecified)
inactive: [1] 9.6% | [2] -30.4% | [3] 15.3% | [4] 11.4% | [5] 9.3% | [6] 3.75%

CC1(C)CC(=O)C2=C(C1)NC1=C(C2)C(=O)CC(C)(C)C1
inactive: [1] -15.4% | [2] -5.7% | [3] -22.4% | [4] 19.9% | [5] 7.6% | [6] 12.8%

COc1ccccc1/C=C1/Sc2scc(CC(=O)Nc3ccccc3)[n+]2C1=O
inactive: [1] 8.9% | [2] 4% | [3] 23.6% | [4] 17.7% | [5] -4.7% | [6] 24.8%

CCCCOCCOCCO
inactive: [1] -18.2% | [2] -21.6% | [3] -15.7% | [4] -14.7% | [5] 1.45% | [6] 1.5%

Clc1ccc2c(c1)nc(-c1ccccn1)n2CCc1ccncc1
inactive: [1] 3.75% | [2] 0.05% | [3] 2.4% | [4] -16.4% | [5] -13.4% | [6] 13.8%

Cc1cccc(I)c1
inactive: [1] -21.4% | [2] -24.4% | [3] -4.95% | [4] -2.1% | [5] -2.55% | [6] 17.2%

NC(=O)C(O)C(O)CO (stereo unspecified)
inactive: [1] -8.8% | [2] -9.35% | [3] -15.2% | [4] 7.2% | [5] -8.8% | [6] -5.25%

Cc1n[nH]c(=O)[nH]c1=O
inactive: [1] -25.2% | [2] -24.8% | [3] -2.7% | [4] 3.45% | [5] -0.85% | [6] 2.55%

O=C(NC(=O)c1ccccc1F)Nc1ccc(Cl)cc1
inactive: [1] 27.1% | [2] 37.3% | [3] 24.6% | [4] 56.8% | [5] 49.8% | [6] 43.1%

COc1ccc2ncc(COC(C)=O)c(COC(C)=O)c2c1
inactive: [1] -10.9% | [2] -9.45% | [3] -7.8% | [4] 14.7% | [5] -12.4% | [6] -8.4%

C=C1c2ccccc2N(S(=O)(=O)c2ccc(C)cc2)C12CCCCC2
inactive: [1] 3.9% | [2] 14.6% | [3] -10.2% | [4] -3.2% | [5] -0.7% | [6] -6%

COC(=O)/C(=C/Cl)NC(C)=O
inactive: [1] 3.2% | [2] -7.55% | [3] -4.8% | [4] -9.9% | [5] 8.7% | [6] 5.8%

COC(=O)CCC(=O)c1ccc2c(c1)CC1(C2)Cc2ccc(C(=O)CCC(=O)OC)cc2C1
inactive: [1] -1.45% | [2] -30.6% | [3] -22.4% | [4] 5.35% | [5] -20.1% | [6] 2.9%

CCCCCC/C=N\NC(N)=S
inactive: [1] -17.1% | [2] 14.2% | [3] 30.4% | [4] -71.1% | [5] 17.9% | [6] 28.2%

OCC(O)COCCCCCCCCCCCCCC1C=CCC1 (stereo unspecified)
inactive: [1] -35.8% | [2] -43.5% | [3] -35% | [4] -4.3% | [5] -23.5% | [6] -30.7%

Cc1csc2[nH]c(=O)[nH]c(=O)c12
inactive: [1] 5.5% | [2] 6.05% | [3] -1.4% | [4] -28.1% | [5] -15.2% | [6] 4.5%

COc1cccc(OC)c1OC(=O)/C=C\C(=O)Oc1c(OC)cccc1OC
inactive: [1] 29.9% | [2] -8.65% | [3] 18.8% | [4] -3.75% | [5] -2.05% | [6] 20.8%

C1=CCC(C(Cc2ccccc2)N2CCCCC2)CC1 (stereo unspecified)
inactive: [1] 15.8% | [2] 1% | [3] 23.9% | [4] -27.4% | [5] 11.2% | [6] 24.1%

O=C(c1ccccc1)N(Cc1ccccc1)Cc1ccccc1
inactive: [1] 1% | [2] 35.1% | [3] 26.4% | [4] -34.2% | [5] 41% | [6] 28.2%

O=C(Nc1nc2ccccc2[nH]1)C(F)(F)F
inactive: [1] -6.8% | [2] -13.4% | [3] -3.85% | [4] 5.55% | [5] -2.55% | [6] 20%

Cc1ccc2ccc(C)nc2c1
inactive: [1] 15.8% | [2] -23.7% | [3] -5.85% | [4] 7.15% | [5] 18.2% | [6] -22.9%

N=C(N)N1CCC(N2CCOCC2)CC1
inactive: [1] 14.7% | [2] -18.4% | [3] -12.6% | [4] -24.4% | [5] 4.75% | [6] -52.5%

CC1(C)C(CBr)=[N+]([O-])C(C)(C)N1O
inactive: [1] 4.8% | [2] -0.6% | [3] -15.2% | [4] 13.6% | [5] -12.9% | [6] 21.6%

O=C(O)/C(=C/c1ccc([N+](=O)[O-])cc1)c1ccc([N+](=O)[O-])cc1
inactive: [1] 6.9% | [2] -4% | [3] 2.05% | [4] -35.4% | [5] -1.7% | [6] 1.55%

CC(=O)Nc1ccc(S(=O)(=O)N/N=C/C(=O)O)cc1
inactive: [1] -15.6% | [2] -32.4% | [3] -40% | [4] -22.4% | [5] 5.4% | [6] -16.6%

COc1ccc2c(c1)C(=O)CC(C(N)=O)C2 (stereo unspecified)
inactive: [1] 20.6% | [2] 2.85% | [3] -29.9% | [4] 3.6% | [5] -13.7% | [6] -32%

COc1cc2c(cc1O)[C@@H]1Cc3c(cc(OC)c(OC)c3Oc3cc4c(cc3OC)CCN(C)[C@@H]4Cc3ccc(O)cc3)[C@H](C2)N1C
inactive: [1] 14.9% | [2] 8.75% | [3] 0.15% | [4] 12.1% | [5] -10.4% | [6] -56%

CN(C)c1ccc(/C=N/NC(=S)Nc2cccc3cccnc23)cc1
inactive: [1] 18.6% | [2] -3.05% | [3] 1.4% | [4] 20.3% | [5] 20.6% | [6] -2.8%

O=c1[nH]c(=O)n(C2CC(O)C(CO)O2)cc1NN=NCCc1ccccc1 (stereo unspecified)
inactive: [1] -24.3% | [2] 0.75% | [3] 5.05% | [4] 4.85% | [5] 1.9% | [6] 10.8%

O=S(=O)(NC/C=C/c1ccccc1)c1ccccc1
inactive: [1] -6.95% | [2] 16.7% | [3] -0.45% | [4] 26.9% | [5] 4.65% | [6] -39.9%

OCCOCCNc1ncnc2cc(Cl)ccc12
inactive: [1] -12.4% | [2] -14.7% | [3] 5.25% | [4] -14.2% | [5] 7.2% | [6] 4.2%

OCC1(CO)CCC=CO1
inactive: [1] 3.8% | [2] -7.8% | [3] 2.5% | [4] 10.7% | [5] 1.05% | [6] 5%

CCCCOC(=O)C(C)OP(=O)(OC(C)C(=O)OCCCC)OC(C)C(=O)OCCCC (stereo unspecified)
inactive: [1] -19.4% | [2] -5% | [3] 9.5% | [4] -26.1% | [5] -0.3% | [6] 16.2%

COc1cccc(C2c3cc4c(cc3OC(N3CCCCC3)C2C)OCO4)c1OC (stereo unspecified)
inactive: [1] 33.1% | [2] 30.8% | [3] 46.4% | [4] 19.8% | [5] 63% | [6] 61.8%

O=C(CCl)NCCCCCNC(=O)CCl
inactive: [1] -11.7% | [2] 2.85% | [3] -6.85% | [4] -31.7% | [5] 15.2% | [6] 17.6%

CC(=O)N[C@]1(C)CCC2C[C@H]1C(C)=NC2(C)C
inactive: [1] -5.55% | [2] 4.05% | [3] -2.5% | [4] 12.2% | [5] 1.3% | [6] -14.4%

O=C(NC(NC(NC(=O)c1ccc([N+](=O)[O-])cc1)c1ccc([N+](=O)[O-])cc1)c1ccc([N+](=O)[O-])cc1)c1ccc([N+](=O)[O-])cc1 (stereo unspecified)
inactive: [1] 3.35% | [2] -10.4% | [3] 1.65% | [4] -24.9% | [5] -5.3% | [6] -7.95%

CC(C)(C)OC(=O)NC(CC(=O)OCc1ccccc1)C(=O)NC(C)(C)C(N)=O (stereo unspecified) (Boc-[ξD](OBn)-[Aib]-NH2)
inactive: [1] 5.25% | [2] 11.8% | [3] 2% | [4] 26.6% | [5] 23.4% | [6] -19.8%
